The list is not random: actives were taken first. Their share in the collection is about 7.4%.
FLuc modulator = qHTS profiling assay for firefly luciferase inhibitor/activator using purifed enzyme and Km concentrations of substrates (counterscreen for miR-21 project) | Potency, µM (highest dose often 57.5 µM), actives largely listed as inhibitors | 360,000 compounds, 6.9% hits | purified FLuc, Km substrates, luminescence inhibition | Luciferin 4-monooxygenase (Photinus pyralis), P08659; further: nearly all actives have a fitted effect of over 55% in size
Target sequence (P08659 whole entry, looked up): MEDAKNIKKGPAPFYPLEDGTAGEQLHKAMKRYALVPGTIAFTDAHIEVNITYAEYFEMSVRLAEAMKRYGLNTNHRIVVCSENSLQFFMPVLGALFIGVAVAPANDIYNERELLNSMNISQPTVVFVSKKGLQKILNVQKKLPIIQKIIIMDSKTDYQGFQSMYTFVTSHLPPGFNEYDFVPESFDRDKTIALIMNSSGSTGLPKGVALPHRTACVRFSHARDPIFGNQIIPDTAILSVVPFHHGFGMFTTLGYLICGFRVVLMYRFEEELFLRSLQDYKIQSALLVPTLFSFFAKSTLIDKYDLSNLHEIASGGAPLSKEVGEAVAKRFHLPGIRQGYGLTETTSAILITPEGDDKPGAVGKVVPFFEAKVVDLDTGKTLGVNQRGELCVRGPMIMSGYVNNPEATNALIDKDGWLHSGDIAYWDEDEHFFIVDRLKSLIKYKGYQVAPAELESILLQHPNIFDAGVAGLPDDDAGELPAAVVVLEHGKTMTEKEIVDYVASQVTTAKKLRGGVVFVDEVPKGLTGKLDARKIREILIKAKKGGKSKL
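Biochemical qHTS of compounds, final roughly 60 µM downward over six points, against 10 nM purified firefly luciferase using Km concentrations of substrates (10 uM D-luciferin, 10 uM ATP) in Tris acetate pH 7.5 buffer; luminescence output.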
NPC1 promoter act = qHTS Assay for NPC1 Promoter Activators; Huh7 NPC1 promoter luciferase reporter, 24 h; 320,000 compounds, 2.4% hits; Potency, µM (titrated, usually from 9.22 µM), usual class: activators; further: nearly all actives have a fitted effect of over 60% in size
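NPC1 promoter–luciferase Huh7 cells; 24 h compound; luminescence.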
SMN2 splice up = qHTS Assay for Enhancers of SMN2 Splice Variant Expression. HEK293 SMN2-luciferase splicing reporter, luminescence, 30-36 h. Potency, µM (highest dose often 46.1 µM), usual class: activators. 210,000 compounds, 2.8% hits. AID 1458, 2008; further: nearly all actives have a fitted effect of over 55% in size
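HEK293 cells carry an SMN2 […]–luciferase reporter in which exon 7 inclusion puts luciferase in frame. Cells were plated 10-12 h before compound addition, then incubated 30-36 h at 37C. ONE-Glo luminescence was read; sodium butyrate at 4.5 mM final served as control.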
Rab9 prom act = qHTS Assay for Rab9 Promoter Activators; 320,000 compounds, 2.8% hits; AID 485297, 2010; Potency, µM (titrated, usually from 9.22 µM), usual class: activators; Huh7 Rab9 promoter-luciferase reporter, luminescence, 24 h; further: nearly all actives have a fitted effect of over 60% in size
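Huh7 cells stably carrying a Rab9 promoter-luciferase reporter, 1500 cells per well in OP-MEM I with 10% FBS, treated with compound 24 hours at 37C. Luciferase activity read by luminescence after 10 minutes with Amplite reagent.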
ELG1 genotox = qHTS screen for small molecules that induce genotoxicity in human embryonic kidney (HEK293T) cells expressing luciferase-tagged ELG1 | Potency, µM (top dose mostly 46 µM), usual class: activators | HEK293T ELG1-luciferase reporter, luminescence, 16 h | 330,000 compounds, 1.3% hits; further: nearly all actives have a fitted effect of over 60% in size
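Reporter readout depends on ELG1 protein level, which increases with genetic stress. After 16 hr compound exposure at 37 °C, luciferase activity was quantified using ONE-Glo.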
A number is an active result; . = inactive; ? = inconclusive; / = no result shown; [ ] = dose if it differs, or a comment. The call rests on the fitted dose curve; in most records, active means well fitted curve in the direction sought with a large enough effect; inconclusive means small, poorly fitted or top-dose-only effect, or another doubt; inactive means no such curve, though single readings can be large; an effect the other way counts as inactive or inconclusive.

SMILES | FLuc modulator | NPC1 promoter act | SMN2 splice up | Rab9 prom act | ELG1 genotox
CCOC(=O)c1cc2c(=O)n3ccccc3nc2n(CC2CCCO2)c1=NC(=O)c1ccccc1OCC (centres undefined) | . | / | . | / | /
Cc1cc(C(=O)Cn2nc(C(=O)O)c3ccccc3c2=O)c(C)n1-c1ccc(OC(F)F)cc1 | . | . | . | . | .
O=c1c2ccccc2nnn1CSc1ccccc1 | 1.9µM | 1µM | 7.94µM | 0.562µM | ?
Cc1noc(C)c1C(=O)OCC(=O)c1cc(C)n(Cc2ccccc2Cl)c1C | 11µM | ? | . | ? | 16µM
CCOC(=O)CSc1nnc(NC(=O)c2ccco2)s1 | . | . | / | . | .
COc1cccc(-c2nn(C)c3sc(C(=O)NCc4ccc(C)o4)cc23)c1 | . | . | 16µM | . | .
Cc1c(O)ccc(/C=N/Nc2ncccc2[N+](=O)[O-])c1O | 1.1µM | 0.56µM | / | 3.2µM | 2.6µM
O=C(N/C=C/c1ccco1)NCc1ccccc1 | . | . | . | . | .
N#Cc1c2c(c(-c3ccccc3Cl)[nH]c1=S)CCCC2 | . | . | . | . | .
CN(CC1CCCCO1)C(=O)c1cc(COc2ccc(F)cc2Cl)on1 (centres undefined) | ? | ? | / | 2.8µM | .
CCCn1c(=O)c(C(=O)Nc2ccccc2)c(O)c2ccccc21 | . | . | . | . | .
COc1ccc2oc(=O)cc(CN3CCN(c4ccccc4OC)CC3)c2c1 | . | / | . | / | /
CCOc1ccccc1NC(=O)NNC(=O)COc1cccc(C)c1C | . | . | / | . | .
CCOP(=O)(OCC)/C(=N/OC(=O)c1ccc(Cl)cc1Cl)C(N)=O | . | . | / | . | .
CCC(=O)N1CCN(c2nc3ccccc3s2)CC1 | 17µM | ? | . | 3.2µM | .
O=C(N/N=C/c1cc2c(cc1Cl)OCO2)c1cc(-c2ccccc2)n[nH]1 | . | . | / | . | .
Oc1ccccc1CNc1cccc2cccnc12 | 16.9µM | . | / | . | ?
N[C@@H](Cc1cccnn1)C(=O)O | / | / | .[9.22 µM] | / | /
O=[N+]([O-])c1ccc(F)cc1OCc1nc(-c2cccs2)no1 | 9.5µM | . | 16µM | ? | ?
CC1CCN(c2csc3ccc(F)cc3c2=O)CC1 | 6µM | / | / | / | /
C=CCn1c(C)cc(C(=O)COc2nncc3ccccc23)c1C | 15.1µM | 1.41µM | ? | ? | 10.3µM
O=C(N/N=C/c1cc(Cl)ccc1O)c1ccccc1Br | ? | . | / | . | .
O=C(c1ccc(OC2CCN(C/C=C/c3ccc(F)cc3)CC2)cc1)N1CCCC1 | . | . | / | . | .
Cc1[nH]n(-c2ccccc2)c(=O)c1/C=N/NC(=O)c1cccc([N+](=O)[O-])c1 | 8.5µM | . | . | . | .
O=C(Nc1nc(-c2ccco2)c(-c2ccco2)s1)c1cnccn1 | . | . | / | . | .
SMILES | FLuc modulator | NPC1 promoter act | SMN2 splice up | Rab9 prom act | ELG1 genotox
c1ccc(-c2cc(CSc3nc4ccccc4[nH]3)on2)cc1 | ? | . | / | . | ?
COc1ccc(/C=C2\SC(=S)N(CC(=O)NCCO)C2=O)cc1 | 9.5µM | . | . | . | .
O=C(Nc1ccccc1C(=O)O)c1ccc(Br)o1 | 19µM | ? | . | ? | ?
O=C(/C=C/c1cccs1)Nc1ccc(Br)cn1 | 3µM | ? | 14µM | ? | 9.2µM
CCOC(=O)C1(Cc2cccc(OC)c2)CCN(C2CCOCC2)CC1 | 3µM | ? | / | ? | ?
O=c1ccc2ccc(OCCOc3cccc(Cl)c3)cc2o1 | ? | . | / | . | .
N/C(=N\OC(=O)c1ccc2ccccc2c1)c1cccc([N+](=O)[O-])c1 | 1.9µM | . | .[1.84 µM] | . | ?
COc1ccc(N(C)C(=O)c2ccc3snnc3c2)cc1 | . | . | . | . | .
CC(=O)c1cccc(Nc2cc(C)nc3nc(-c4ccccc4C)nn23)c1 | 19µM | / | . | / | /
Cc1ccccc1OCc1nc(-c2ccc(NC(=O)c3ccco3)cc2)no1 | 11µM | ? | 7.1µM | ? | ?
CN=C1SC(CC(=O)Nc2cc(Cl)ccc2Cl)C(=O)N1C (centres undefined) | . | . | . | . | .
Cc1nc(C)c(-c2csc(Nc3ccc(O)cc3C)n2)s1 | . | . | / | . | .
COc1ccc(C(=O)c2cn(Cc3ccc(F)cc3)c3c(F)cc(F)cc3c2=O)cc1 | . | / | . | / | /
O=C(O)Cn1cnc2c(oc3ccccc32)c1=O | . | . | / | . | .
CCn1c(/C=N/Nc2ccc(C(=O)O)cc2)nc2ccccc21 | 10.7µM | . | . | . | .
CCOC(=O)c1c(C)[nH]c(N=Nc2ccccc2C)c1C | 15µM | . | . | ? | 23µM
N=c1ccn2c(n1)O[C@H]1[C@@H](O)[C@@H](CO)O[C@H]12 | / | / | . | / | /
Cc1ccc(CSc2nnc(-c3ccccn3)n2C)cc1 | ? | . | . | ? | ?
Cn1c(O)c(N=NC(=O)c2ccccc2O)c2ccccc21 | 3.01µM | 3.55µM | / | ? | 7.3µM
O=C(COc1ccccc1)NNc1nc2c(F)cc(F)cc2s1 | . | . | . | . | .
O=C(Nc1ccc(OCC(F)(F)C(F)F)cc1)c1ccncc1 | . | . | . | . | .
COC(=O)c1cc(-c2ccccc2)sc1N | 21.3µM | . | . | . | ?
COc1ccc(C(=O)NCC(c2cccnc2)N2CCN(c3ccc(F)cc3)CC2)cc1 (centres undefined) | . | / | / | / | /
COc1cnc(-c2ccccn2)[nH]c1=O | . | . | . | . | .
COc1cc(/C=N/NC(=O)c2ccoc2C)ccc1O | 13µM | . | ? | . | .
SMILES | FLuc modulator | NPC1 promoter act | SMN2 splice up | Rab9 prom act | ELG1 genotox
C[C@H](NCCN(C)C)[C@@H]1CCC2C3CCc4cc(O)ccc4[C@H]3CCC21C (some centres undefined) | / | / | .[9.22 µM] | / | /
CCCCCOC(=O)c1ccc(NC(=O)c2cccc(NC(=O)c3ccccc3C(=O)O)c2)cc1 | 19µM | . | / | . | .
O=C(c1cc(-c2cccc(Cl)c2)nc2ccccc12)N1CCN(c2ccccn2)CC1 | 19µM | . | / | . | .
Cc1cc(C(=O)COC(=O)CNC(=O)c2ccco2)c(C)n1Cc1ccco1 | ? | . | . | . | .
Cc1csc2c(=O)sc(NC(=O)c3ccc(F)cc3Cl)nc12 | . | . | / | . | .
CCOC(=O)c1sc(NC(=O)c2cccc(S(=O)(=O)N(CC)CC)c2)cc1C | ? | . | . | . | .
Cc1ccc(OCCCn2c(CO)nc3ccccc32)cc1 | .[2.3 µM] | . | ? | ? | .
O=C(Nc1ccc(-c2cn3ccsc3n2)cc1)C1CCCC1 | 1.3µM | 4µM | ? | 3.2µM | 1.8µM
Cc1ccc2cccc(S(=O)(=O)Nc3ccc4c(c3)OCO4)c2n1 | . | . | 7.08µM | . | .
O=C(Nc1ccc2oc(-c3cccnc3)nc2c1)c1cccnc1 | ? | . | . | . | .
N/C(=N\OC(=O)c1ccc(F)cc1)c1cccc([N+](=O)[O-])c1 | 0.239µM | ? | / | ? | ?
